# Measured values from PubChem BioAssay (NCATS).
# Values joined by “and” are separate entries in the source; they are usually repeats but may differ in a detail not shown here. Identical values can stand only once. A number with no mark means an inactive call. Records with an inconclusive call do not appear. Active and inactive are the calls of the source. Unless noted, calls follow the shape of the dose curve; as a rule, active = well fitted curve in either direction with a large enough effect (not every such curve was filed as active); inconclusive = small, poorly fitted or top-dose-only effect, or another doubt; inactive = flat fitted curve, though single readings scatter.
# Assays:
# [1] = AP1 Signaling Pathway (AID 357); conditions: ME-180 AP-1-bla reporter, EGF-induced, beta-lactamase ratio, 5 h; also: % is scaled to controls: 0 for no effect and ±100 for the full control effect
# How it was run: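 In this screen, ME-180 cells in Opti-MEM with 0.5% dialyzed FBS received EC50 EGF and compound titrations for 5 h. AP-1 reporter beta-lactamase was detected via CCF4 ratio, giving AC50 for positive and negative modulators.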
# [2] = target: Cytochrome P450 1A2 (Homo sapiens) (UniProt P05177); assay: p450-cyp1a2 (AID 410; calls by dose curve; also: potency is read from the fitted curve at half-maximal effect;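 as to activity change, negative = inhibition: -100% = full effect of reference inhibitor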)
# Sequence of Cytochrome P450 1A2 (Homo sapiens) (P05177 whole entry, looked up): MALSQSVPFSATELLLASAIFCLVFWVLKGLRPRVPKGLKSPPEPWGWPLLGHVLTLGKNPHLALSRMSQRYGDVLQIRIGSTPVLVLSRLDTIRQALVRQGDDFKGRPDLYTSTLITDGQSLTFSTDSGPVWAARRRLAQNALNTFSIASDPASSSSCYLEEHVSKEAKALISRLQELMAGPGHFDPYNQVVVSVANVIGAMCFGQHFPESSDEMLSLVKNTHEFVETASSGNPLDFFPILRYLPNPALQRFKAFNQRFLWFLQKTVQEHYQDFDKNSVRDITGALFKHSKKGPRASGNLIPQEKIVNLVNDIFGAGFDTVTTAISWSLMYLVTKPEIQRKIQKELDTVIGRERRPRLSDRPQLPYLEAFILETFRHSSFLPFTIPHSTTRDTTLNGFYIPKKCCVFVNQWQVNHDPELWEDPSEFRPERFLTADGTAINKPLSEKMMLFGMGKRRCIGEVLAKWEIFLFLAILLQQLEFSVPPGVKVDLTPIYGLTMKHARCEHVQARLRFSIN
# How it was run: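 O-Demethylation of luciferin 6' methyl ether by human CYP1A2 is monitored as luciferase luminescence. Substrate sits at Km (100uM); enzyme is 20nM. Values are scaled to 57 uM furafylline as maximal inhibition.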
# [3] = Cell Viability - BJ (AID 421; calls by dose curve;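 also: potency is read from the fitted curve at half-maximal effect; cells exposed to compound for 40 hours at 37 °C before readout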); conditions: BJ fibroblast viability, qHTS
# How it was run: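 Luminescent ATP signal (CellTiter-Glo, 20 min at room temperature) served as the read-out of viable BJ cells after 40 hours of compound treatment. Responses were scaled between DMSO and 100 uM tamoxifen, and AC50 values were obtained by Hill modeling.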
# [4] = Cell Viability - Jurkat (AID 426;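 active = dose-dependent loss of cell ATP signal giving a full or clear fitted curve, ranked by lower potency value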;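 also: potency is read from the fitted curve at half-maximal effect; cells exposed to compound for 40 hours at 37 °C before ATP read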); conditions: qHTS
# How it was run: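 Cells of the human T-cell leukemia line Jurkat (E6-1) are seeded at 5000 per well, treated with compound across a concentration range for 40 hours at 37 °C, then lysed with CellTiter-Glo; luminescence reports ATP.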
# [5] = Cell Viability - Hek293 (AID 427;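 active = compounds whose dose-response curve shows a full or clear partial loss of cell viability, called from curve shape rather than a numeric limit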;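 also: potency is read from the fitted curve at half-maximal effect; cells exposed to compound for 40 hours at 37 °C before reading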); conditions: qHTS
# How it was run: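 Luminescent ATP read-out (CellTiter-Glo, 20 min RT) after 40 hr compound exposure at 37 °C in complete medium. Signal normalized to DMSO (basal) and 100 uM tamoxifen (100% inhibition); concentration-response fitted with the standard Hill equation to give AC50.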
# [6] = Cell Viability - HepG2 (AID 433; calls by dose curve;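 also: potency is read from the fitted curve at half-maximal effect; potency for ATP loss meaning cytotoxicity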); conditions: qHTS
# How it was run: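 Cytotoxicity read as ATP loss (CellTiter-Glo luminescence) after 40 hr compound exposure of HepG2, 1500 cells/well, 37 °C. AC50 by Hill equation; 0% set by DMSO, 100% inhibition by 100 uM tamoxifen.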
# [7] = Cell Viability - MRC5 (AID 434; calls by dose curve;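 also: potency is read from the fitted curve at half-maximal effect; potency reflects cytotoxicity seen as loss of intracellular ATP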); conditions: MRC5 lung fibroblast viability, qHTS
# How it was run: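 Decrease in intracellular ATP, quantified by luciferase light output, reflects compound toxicity toward MRC5 cells exposed for 40 hr in complete culture medium. Concentration-response curves, scaled between DMSO and 100 uM tamoxifen, gave AC50 values.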
# [8] = Cell Viability - SK-N-SH (AID 435; calls by dose curve; also: potency is read from the fitted curve at half-maximal effect); conditions: SK-N-SH neuroblastoma cell viability qHTS
# How it was run: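 qHTS cytotoxicity: CellTiter-Glo ATP luminescence after 40 h compound exposure of human neuroblastoma SK-N-SH cells at 37 °C. AC50 derived by Hill-equation fitting, with DMSO as basal and 100 uM tamoxifen as full inhibition.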
# [9] = NFAT Signaling Pathway (AID 444); conditions: Jurkat NFAT-bla M1, carbachol, beta-lactamase ratio, 5 h;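 also: carbachol stimulus at about its EC50 of 1 µM final; % is scaled to controls: 0 for no effect and ±100 for the full control effect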
# How it was run: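 Jurkat cells carrying an NFAT-driven β-lactamase reporter and co-transfected muscarinic M1 receptor were treated with compound plus carbachol (1 uM final, an EC50 level) for 5 h at 37 °C. CCF4 loading followed for 1 h at RT; 460/530 nm ratio gave %activity.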
# [10] = Stat Signaling Pathway (AID 446); conditions: ME-180 (cervical carcinoma) SIE beta-lactamase reporter, IL-6 stimulated, 5 h; at 17.2 µM (top of the series) unless noted;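 also: ME-180 cervical cancer cells given 40 pM IL-6 alongside compound; SIE-controlled beta-lactamase reporter measured as 460/530 nm FRET emission ratio; % is scaled to controls: 0 for no effect and ±100 for the full control effect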
# How it was run: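 Compound effects on IL-6-induced STAT reporter activity were measured in ME-180 cells. After overnight culture, cells were co-treated with 40 pM IL-6 for 5 hrs before beta-lactamase substrate loading at room temperature.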
# [11] = target: Mitogen-activated protein kinase 10 (Mus musculus) (UniProt Q61831); assay: JNK3 AlphaScreen Assay (AID 530);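 also: kinase came from lysate of stimulated human HepG2 cells; signal reports phosphorylation of biotinylated GST-cJun 1-79 at Ser73 with 10 µM ATP; % is scaled to controls: 0 for no effect and ±100 for the full control effect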
# How it was run: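 Phosphorylation of biotinylated GST-cJun(1-79) at Ser73 is measured by AlphaScreen proximity luminescence. Enzyme is JNK3 in HepG2 lysates activated with interleukin-1beta and tumor necrosis factor alpha; ATP is 10 uM final.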
# [12] = Cell Viability - N2a (AID 540; active = well fitted curve in the direction sought with a large enough effect; an effect the other way counts as inactive or inconclusive; also: nearly all actives have a fitted effect of over 45% in size; also: potency is read from the fitted curve at half-maximal effect;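 as to activity change, negative = cytotoxicity: plate controls were DMSO alone for no effect and tamoxifen control for full effect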); conditions: N2a mouse neuroblastoma cell viability; activity change, negative = cytotoxicity: at 92.2 µM (top of the series)
# How it was run: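 Cytotoxicity was scored as loss of cellular ATP in N2a cells, a mouse neuroblastoma line. Compounds are applied in a qHTS concentration series for 40 hr at 37 °C.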
# [13] = Cell Viability - NIH 3T3 (AID 541; active = well fitted curve in the direction sought with a large enough effect; an effect the other way counts as inactive or inconclusive;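 also: plate controls were DMSO alone for no effect and tamoxifen positive control for full effect; nearly all actives have a fitted effect of over 25% in size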); conditions: NIH 3T3 cell viability, qHTS; activity change, negative = cytotoxicity: at 92.2 µM (top of the series)
# How it was run: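 Cells seeded at 1000/well, rested 5 hr at 37 °C, then dosed and incubated 40 hr at 37 °C. CellTiter-Glo added, 20 min room temperature, luminescence read. AC50 by Hill fit.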
# [14] = Cell Viability - HUV-EC-C (AID 542; active = well fitted curve in the direction sought with a large enough effect; an effect the other way counts as inactive or inconclusive; also: % is scaled to controls: 0 for no effect and ±100 for the full control effect; nearly all actives have a fitted effect of over 35% in size)
# How it was run: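 Cells were seeded at 1000 per well and incubated 5 hr at 37 °C before compound addition. After 40 hr at 37 °C, CellTiter-Glo reagent was added for 20 min and luminescence read. AC50 values came from Hill-equation modelling.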
# [15] = Cell Viability - H-4-II-E (AID 543; active = well fitted curve in the direction sought with a large enough effect; an effect the other way counts as inactive or inconclusive; also: nearly all actives have a fitted effect of over 35% in size; also: potency is read from the fitted curve at half-maximal effect)
# How it was run: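 Cells seeded at 1500 per well and rested 5 hr; compounds added; 40 hr incubation at 37 °C; CellTiter-Glo added, 20 min at room temperature; luminescence read. Hill-equation fits gave AC50.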
# [16] = Cell Viability - SH-SY5Y (AID 544; active = well fitted curve in the direction sought with a large enough effect; an effect the other way counts as inactive or inconclusive;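 also: 0% = DMSO alone and -100% = 100 µM tamoxifen; nearly all actives have a fitted effect of over 55% in size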); conditions: SH-SY5Y neuroblastoma cell viability; viability change, negative = cytotoxic: at 92.2 µM (top of the series)
# How it was run: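 Cells were plated at 1500 per well and allowed 5 hr at 37 °C. Compounds were added across a concentration range and incubated 40 hr at 37 °C. CellTiter-Glo was added for 20 min at room temperature before luminescence reading.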
# [17] = Cell Viability - Renal Proximal Tubule (AID 545; active = well fitted curve in the direction sought with a large enough effect; an effect the other way counts as inactive or inconclusive; also: nearly all actives have a fitted effect of over 40% in size; also: potency is read from the fitted curve at half-maximal effect;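 as to activity change, negative = cytotoxicity: 0% = DMSO only and -100% = 100 µM tamoxifen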)
# How it was run: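 Viability taken as intracellular ATP (CellTiter-Glo luminescence) after 40 hr, 37 °C compound treatment of primary proximal tubule cells from rat kidney, 1000 cells/well; Hill-equation fits of qHTS concentration-response data gave AC50.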
# [18] = Cell Viability - Mesenchymal (AID 546; active = well fitted curve in the direction sought with a large enough effect; an effect the other way counts as inactive or inconclusive;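 also: cells exposed to compound for 40 hours before reading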; also: potency is read from the fitted curve at half-maximal effect;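 as to activity change, negative = cytotoxicity: 0% = DMSO only and -100% = 100 µM tamoxifen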)
# How it was run: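 In this qHTS cytotoxicity format, glomerulus-derived human mesenchymal kidney cells received compound for 40 hr, then luciferase-based ATP quantitation. Concentration-response data were fitted with the Hill equation.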
# [19] = target: Glucocorticoid receptor (Homo sapiens) (UniProt P04150); assay: GR-GFP Redistribution (AID 450;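 active = compounds whose dose series gives a full or clear partial fitted curve of increased nuclear translocation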; also: potency is read from the fitted curve at half-maximal effect); conditions: U2OS GR-GFP nuclear translocation, laser cytometry, 2 h
# Sequence of Glucocorticoid receptor (Homo sapiens) (P04150 whole entry, looked up, the tested form may be a part): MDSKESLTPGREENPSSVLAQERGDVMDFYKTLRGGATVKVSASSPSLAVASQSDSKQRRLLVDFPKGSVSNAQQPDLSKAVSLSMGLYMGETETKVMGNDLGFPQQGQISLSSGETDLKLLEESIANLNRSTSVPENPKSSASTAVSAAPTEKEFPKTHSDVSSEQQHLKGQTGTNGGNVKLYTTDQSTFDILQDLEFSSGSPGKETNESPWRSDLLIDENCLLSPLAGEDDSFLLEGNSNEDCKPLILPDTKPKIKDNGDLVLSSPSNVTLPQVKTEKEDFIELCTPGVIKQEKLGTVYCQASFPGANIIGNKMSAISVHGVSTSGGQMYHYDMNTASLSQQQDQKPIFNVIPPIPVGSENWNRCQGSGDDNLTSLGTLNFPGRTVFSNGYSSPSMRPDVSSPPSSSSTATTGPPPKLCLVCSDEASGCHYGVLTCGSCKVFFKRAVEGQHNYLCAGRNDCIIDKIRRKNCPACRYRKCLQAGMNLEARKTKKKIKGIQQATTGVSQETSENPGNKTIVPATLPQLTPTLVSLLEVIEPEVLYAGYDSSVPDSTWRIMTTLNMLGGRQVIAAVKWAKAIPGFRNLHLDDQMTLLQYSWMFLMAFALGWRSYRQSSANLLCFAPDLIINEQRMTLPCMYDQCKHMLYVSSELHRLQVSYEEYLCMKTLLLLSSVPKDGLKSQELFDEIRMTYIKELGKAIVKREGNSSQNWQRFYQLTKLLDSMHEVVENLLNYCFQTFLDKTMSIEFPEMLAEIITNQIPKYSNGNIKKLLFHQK
# [20] = target: Glucocorticoid receptor (Homo sapiens) (UniProt P04150); assay: GR-EFC Redistribution (AID 451; calls by dose curve; also: potency is read from the fitted curve at half-maximal effect); conditions: CHO-K1 GR-EFC translocation, beta-gal luminescence, 2 h
# How it was run: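 CHO-K1 cells stably expressing nuclear-localized β-gal enzyme acceptor and GR fused C-terminally to the enzyme donor fragment; ligand-driven nuclear translocation restores β-gal by complementation. Compounds titrated up to 46 uM final, 2 h at 37 °C; luminescence read.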
# [21] = at 17.2 µM (top of the series) unless noted
structure (smiles),measurement,setting,value
Cc1noc(NS(=O)(=O)c2ccc(N)cc2)c1C,"activity change, negative = inhibition",[1]; [21],3.21% and 4.22%
same,Potency,[2],inactive
same,Potency,[3],> 92 µM
same,Potency,[4],> 92 µM
same,Potency,[5],> 92 µM
same,Potency,[6],> 92 µM
same,Potency,[7],> 92 µM
same,Potency,[8],> 92 µM
same,"activity change, negative = inhibition",[9]; [21],-7.16% and 11.7%
same,"activity, negative = inhibition",[10],7.81% and 5.09%
same,Potency,[11],inactive
same,Potency,[12],inactive
same,"activity change, negative = cytotoxicity",[13],-8.82%
same,Potency,[14],inactive
same,Potency,[15],inactive
same,Potency,[16],inactive
same,Potency,[17],inactive
same,Potency,[18],inactive
NNC(=O)c1ccncc1,"activity change, negative = inhibition",[1]; [21],11.8% and 7.05%
same,Potency,[2],6.31 µM (active)
same,Potency,[3],> 92 µM
same,Potency,[4],> 92 µM
same,Potency,[5],> 92 µM
same,Potency,[6],> 92 µM
same,Potency,[7],> 92 µM
same,Potency,[8],> 92 µM
same,"activity change, negative = inhibition",[9]; [21],-9.4% and 6.65%
same,"activity, negative = inhibition",[10],3.44% and 12.3%
same,Potency,[19],> 20.6 µM
same,Potency,[20],> 20.6 µM
same,Potency,[11],inactive
same,Potency,[12],inactive
same,"activity change, negative = cytotoxicity",[13],-5.93%
same,Potency,[14],inactive
same,Potency,[15],inactive
same,Potency,[16],inactive
same,Potency,[17],inactive
same,Potency,[18],inactive
CC[C@H](C)C(=O)O[C@H]1C[C@@H](C)C=C2C=C[C@H](C)[C@H](CC[C@@H]3C[C@@H](O)CC(=O)O3)[C@H]21,"activity change, negative = inhibition",[1]; [21],-19.5%
same,Potency,[3],> 92 µM
same,Potency,[5],> 92 µM
same,Potency,[7],> 92 µM
same,"activity, negative = inhibition",[10],-3.85%
same,Potency,[19],> 20.6 µM
same,Potency,[11],inactive
same,Potency,[12],2 µM (active)
same,"activity change, negative = cytotoxicity",[13],-92.8% (active)
same,Potency,[14],inactive
same,Potency,[15],7.94 µM (active)
same,Potency,[17],2 µM (active)
same,Potency,[18],7.94 µM (active)
COC(=O)Nc1nc2ccc(Sc3ccccc3)cc2[nH]1,"activity change, negative = inhibition",[1]; [21],1.3% and 6.61%
same,Potency,[2],0.794 µM (active)
same,"activity change, negative = inhibition",[9]; [21],-6.14%
same,"activity, negative = inhibition",[10],1.46% and -3.37%
same,Potency,[19],> 20.6 µM
same,Potency,[20],> 20.6 µM
same,Potency,[11],inactive
Cc1ncc([N+](=O)[O-])n1CCO,"activity change, negative = inhibition",[1]; [21],7.25% and 11.7%
same,Potency,[2],inactive
same,Potency,[3],> 92 µM
same,Potency,[4],> 92 µM
same,Potency,[5],> 92 µM
same,Potency,[6],> 92 µM
same,Potency,[7],> 92 µM
same,Potency,[8],> 92 µM
same,"activity change, negative = inhibition",[9]; [21],-4.16% and -8.01%
same,"activity, negative = inhibition",[10],4.79% and 0.586%
same,Potency,[11],inactive
same,Potency,[12],inactive
same,"activity change, negative = cytotoxicity",[13],-7.75%
same,Potency,[14],inactive
same,Potency,[15],inactive
same,Potency,[16],inactive
same,Potency,[17],inactive
same,Potency,[18],inactive
N[C@@H](Cc1ccc(O)c(O)c1)C(=O)O,"activity change, negative = inhibition",[1]; at 17.2 µM (top of the series),-2.87%
same,"activity change, negative = inhibition",[1]; at 38 µM (top of the series),-2.2%
same,Potency,[2],inactive
same,"activity change, negative = inhibition",[9]; at 17.2 µM (top of the series),1.41%
same,"activity change, negative = inhibition",[9]; at 38 µM (top of the series),18.2%
same,"activity, negative = inhibition",[10],4.83%
same,Potency,[19],> 46 µM and > 20.6 µM
same,Potency,[20],> 46 µM and > 20.6 µM
same,Potency,[11],inactive
Cc1cc(NS(=O)(=O)c2ccc(N)cc2)no1,"activity change, negative = inhibition",[1]; [21],3.59% and 0.387%
same,Potency,[3],> 92 µM
same,Potency,[4],> 92 µM
same,Potency,[5],> 92 µM
same,Potency,[6],> 92 µM
same,Potency,[7],> 92 µM
same,Potency,[8],> 92 µM
same,"activity change, negative = inhibition",[9]; [21],1.34% and -21.2%
same,"activity, negative = inhibition",[10],2% and 5.36%
same,Potency,[19],> 20.6 µM
same,Potency,[20],> 20.6 µM
same,Potency,[11],inactive
same,Potency,[12],inactive
same,"activity change, negative = cytotoxicity",[13],-14.5%
same,Potency,[14],inactive
same,Potency,[15],inactive
same,Potency,[16],inactive
same,Potency,[17],inactive
same,Potency,[18],inactive
CCCCOc1ccc(CC(=O)NO)cc1,"activity change, negative = inhibition",[1]; [21],-22.1% and -10.8%
same,Potency,[2],1.58 µM (active)
same,"activity change, negative = inhibition",[9]; [21],-5.9% and 15%
same,"activity, negative = inhibition",[10],-9.96% and -7.15%
same,Potency,[19],> 20.6 µM
same,Potency,[20],> 20.6 µM
same,Potency,[11],inactive
COc1ncnc(NS(=O)(=O)c2ccc(N)cc2)c1OC,"activity change, negative = inhibition",[1]; [21],-3.45%
same,Potency,[2],inactive
same,"activity change, negative = inhibition",[9]; [21],-25.1%
same,"activity, negative = inhibition",[10],-3.42%
same,Potency,[11],inactive
